# According to the supplement of paper PMC9135407:
# Several values for one entry are separate records, joined by “and”; a condition that tells them apart may be missing. Equal entries are not always repeated. Structures can show the parent of a compound that is named as a salt. The campaign covered roughly 5,800 compounds. About 620 (11%) showed activity. For the sample, actives were picked, then their nearest neighbours and some compounds at random. Values without a mark were called inactive.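 The calls were made as follows: active = score above a cut-off or among the top three wells of a plate; in these data no inactive exceeds 0.85.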
# Test system: primary human hepatic stellate cells (donor 1)
# Test: scaled lipid accumulation score (0 = DMSO-like, 1 = nortriptyline-like); higher = stronger HSC inactivation (lipid re-accumulation), active = hit call of the paper
# Conditions: 48 h
# [1] = library stock concentration: 10 mM
# [2] = library stock concentration: 3.33 mM
# [3] = library stock concentration: 1 mM
# [4] = library stock concentration: 80 uM
# [5] = library stock concentration: 400 uM
# [6] = library stock concentration: 2 mM
# [7] = library stock concentration: 6.4 mM
structure (smiles),measurement,setting,value
CC(=O)NCCCCCCNC(C)=O,scaled lipid accumulation score,[1],≤ 0
COc1cc2c(cc1O)[C@@H](Cc1ccc(O)cc1)[N+](C)(C)CC2 [Magnocurarine iodide],scaled lipid accumulation score,[1],0.116
CCOCC(O)COc1ccc(NC(=O)CC[S+](C)C)cc1 (stereo not drawn) [Suplatast Tosylate],scaled lipid accumulation score,[2],≤ 0
same,scaled lipid accumulation score,[1],≤ 0
CCOCC(O)COc1ccc(NC(=O)CC[S+](C)C)cc1 (stereo not drawn) [Suplatast tosylate],scaled lipid accumulation score,[1],≤ -0.001
NC1=NCC2c3ccccc3Cc3ccccc3N12 (stereo not drawn) [Epinastine hydrochloride],scaled lipid accumulation score,[1],0.592
NC1=NCC2c3ccccc3Cc3ccccc3N12 (stereo not drawn) [Epinastine HCl],scaled lipid accumulation score,[2],≤ 0
same,scaled lipid accumulation score,[1],0.038
CCOC(=O)C(Cc1ccc(O)cc1)NC(C)=O (stereo not drawn) [Acetyl tyrosine ethyl ester],scaled lipid accumulation score,[1],≤ 0
CCCCC/C=C/C/C=C/CCCCCCCC(=O)O [Linoelaidic Acid],scaled lipid accumulation score,[3],0.006
C[C@]12CC[C@H](O)CC1=CCC1C2CC[C@]2(C)C(n3cnc4ccccc43)=CCC12 (stereo partly drawn) [Galeterone],scaled lipid accumulation score,[1],1.27 (active)
CC(=O)[C@H]1CC[C@H]2[C@@H]3CC=C4C[C@@H](O)CC[C@]4(C)[C@H]3CC[C@]12C [Pregnenolone],scaled lipid accumulation score,,0.084
same,scaled lipid accumulation score,[2],≤ 0
same,scaled lipid accumulation score,library stock concentration: 6.3 mM,≤ 0
same,scaled lipid accumulation score,[1],≤ 0
C[C@]12CC[C@H](O)CC1=CC[C@@H]1[C@@H]2CC[C@]2(C)C(n3cnc4ccccc43)=CC[C@@H]12 [Galeterone],scaled lipid accumulation score,[2],0.137
N[C@@H](Cc1ccc(O)c([N+](=O)[O-])c1)C(=O)O [Nitrotyrosine],scaled lipid accumulation score,[3],0.016
CC(C)NCCCn1c(Sc2cc3c(cc2I)OCO3)nc2c(N)ncnc21 [listing 1 of 2 here],scaled lipid accumulation score,[1],0.881 (active)
CC(C)NCCCn1c(Sc2cc3c(cc2I)OCO3)nc2c(N)ncnc21 [listing 2 of 2 here],scaled lipid accumulation score,[2],0.728
O=C(CCc1ccc(O)c(O)c1)N[C@@H](CC(=O)OCc1ccccc1)C(=O)OCc1ccccc1,scaled lipid accumulation score,[3],≤ 0
COCCOc1ccc2c(c1)ncn2-c1ccc2cccc(N3CCC(N)CC3)c2n1 [listing 1 of 2 here],scaled lipid accumulation score,[4],≤ 0
same,scaled lipid accumulation score,[5],0.202
same,scaled lipid accumulation score,[6],0.523
same,scaled lipid accumulation score,[2],0.785
same,scaled lipid accumulation score,[1],0.832
CC1(COc2ccc3c(c2)ncn3-c2ccc3cccc(N4CCC(N)CC4)c3n2)COC1 [listing 1 of 2 here],scaled lipid accumulation score,[1],0.404
CC1(COc2ccc3c(c2)ncn3-c2ccc3cccc(N4CCC(N)CC4)c3n2)COC1 [listing 2 of 2 here],scaled lipid accumulation score,[2],0.869 (active)
NC1CCN(c2cccc(Cl)n2)CC1,scaled lipid accumulation score,[1],0.62 and 0.499
COCCOc1ccc2c(c1)ncn2-c1ccc2cccc(N3CCC(N)CC3)c2n1 [listing 2 of 2 here],scaled lipid accumulation score,[1],0.937 (active)
COc1c2c(nc3ccccc13)OC(C(C)(O)CO)C2 (stereo not drawn) [Dubinidine],scaled lipid accumulation score,,≤ 0
O=C(O)CCCC=CCC1C(O)CC(O)C1C=CC(O)COc1cccc(C(F)(F)F)c1 [15(S)-Fluprostenol],scaled lipid accumulation score,[3],≤ 0
CCCCCCCCC=CCCCCCCCCOCCOP(=O)([O-])OCC[N+](C)(C)C [Oleyloxyethyl Phosphorylcholine],scaled lipid accumulation score,[3],≤ 0
CC/C=C\C/C=C\C/C=C\C/C=C\CCCCCCC(=O)OCC [.omega.-3 Arachidonic Acid ethyl ester],scaled lipid accumulation score,[3],≤ 0
CCCCCCCCCCCCCCCCCCCCCCCCC(=O)OC [Pentacosanoic Acid methyl ester],scaled lipid accumulation score,[3],≤ 0
CCCc1cc(C(=O)c2ccc(-c3ccccc3)cc2)ccc1OCCCN1CCCc2c(OC(C)(C)C(=O)O)cccc21,scaled lipid accumulation score,[3],≤ 0
CCCCCCCCC=CCCCCCCCCCCCC(N)=O [13-Docosenamide],scaled lipid accumulation score,[3],≤ 0
[O-][n+]1cccc(CO)c1,scaled lipid accumulation score,[1],≤ 0
CCCCC/C=C\C/C=C\C/C=C\C/C=C\CCCC(=O)OC(CO)CO [2-Arachidonoyl Glycerol],scaled lipid accumulation score,[3],≤ 0
CCCCC/C=C\C/C=C\C/C=C\C/C=C\CCCC(=O)OC(CO)CO [2-Arachidonoylglycerol],scaled lipid accumulation score,[3],0.011
CCCCCCCCCCCCCCCCn1cc[n+](Cc2ccccc2)c1C.[I-],scaled lipid accumulation score,[2],0.92 (active)
"CCCCCCCCCCCCCCCCn1cc[n+](Cc2ccccc2)c1C [eEF-2 Kinase Inhibitor, NH125]",scaled lipid accumulation score,[2],0.247
CCCCCCCCCCCCC[N+](C)(C)Cc1ccccc1 [Benzalkonium chloride],scaled lipid accumulation score,[1],0.182
CCCCCCCCCCCCCCCCn1cc[n+](Cc2ccccc2)c1C,scaled lipid accumulation score,[4],≤ -0.001
same,scaled lipid accumulation score,[5],≤ -0.001
same,scaled lipid accumulation score,[6],≤ -0.001
same,scaled lipid accumulation score,[1],0.213 and 0.435
CC/C=C\C/C=C\C/C=C\CCCCCCCC(=O)N[C@@H](Cc1ccc(O)cc1)C(=O)O [N-(.alpha.-Linolenoyl) Tyrosine],scaled lipid accumulation score,[3],≤ 0
"CCCCC/C=C\C=C\CCCCCCCCC(=O)O [10(E),12(Z)-Conjugated Linoleic Acid]",scaled lipid accumulation score,[3],0.069
CCC=CCC=CCC=CCC=CCCCCC(=O)OCC [Stearidonic Acid ethyl ester],scaled lipid accumulation score,[3],≤ 0
CC(=O)N[C@@H](CSC/C=C(\C)CC/C=C(\C)CC/C=C(\C)CCC=C(C)C)C(=O)O [N-acetyl-S-geranylgeranyl-L-Cysteine],scaled lipid accumulation score,[3],≤ 0 and ≤ -0.021
CCOC(=O)N1CCC(=C2c3ccc(Cl)cc3CCc3cccnc32)CC1,scaled lipid accumulation score,[1],≤ 0
CCOC(=O)N1CCC(=C2c3ccc(Cl)cc3CCc3cccnc32)CC1 [Loratadine],scaled lipid accumulation score,[2],≤ 0
same,scaled lipid accumulation score,library stock concentration: 5.2 mM,≤ 0
same,scaled lipid accumulation score,[1],≤ 0 and 0.008
Clc1ccc2c(c1)CCc1cccnc1C2=C1CCNCC1 [Desloratidine],scaled lipid accumulation score,[7],0.46
Cc1cccc(CN2CCN(C(c3ccccc3)c3ccc(Cl)cc3)CC2)c1 (stereo not drawn) [Meclizine hydrochloride],scaled lipid accumulation score,[1],0.376 and 0.485
Cc1cncc(CN2CCC(=C3c4ccc(Cl)cc4CCc4cccnc43)CC2)c1 [Rupatadine Fumarate],scaled lipid accumulation score,[2],0.371
CCOC(=O)N1CCC(=C2c3ccc(Cl)cc3CCc3cccnc32)CC1 [Loratidine],scaled lipid accumulation score,[1],0.128
Clc1ccc2c(c1)CCc1cccnc1C2=C1CCNCC1,scaled lipid accumulation score,[1],1.52 (active)
Cc1cccc(CN2CCN(C(c3ccccc3)c3ccc(Cl)cc3)CC2)c1 (stereo not drawn) [Meclozine dihydrochloride],scaled lipid accumulation score,,0.368
Clc1ccc2c(c1)CCc1cccnc1C2=C1CCNCC1 [Desloratadine],scaled lipid accumulation score,[2],0.268
same,scaled lipid accumulation score,[1],0.837
Cc1cncc(CN2CCC(=C3c4ccc(Cl)cc4CCc4cccnc43)CC2)c1.O=C(O)C=CC(=O)O [Rupatadine Fumarate],scaled lipid accumulation score,[1],0.862 (active)
C(=C(\CCNC1)/C1)(/c2c(cccn2)CC3)\c(ccc(Cl)c4)c34 [Desloratadine],scaled lipid accumulation score,[7],1.03 (active)
CCCCC/C=C/C/C=C/C/C=C/C/C=C/CCCC(=O)Oc1ccc2ccc(=O)oc2c1 [7-hydroxycoumarinyl Arachidonate],scaled lipid accumulation score,[3],≤ 0
CC(C)(C)c1nc2c3cc[nH]c(=O)c3c3cc(F)ccc3c2[nH]1 [JAK Inhibitor I],scaled lipid accumulation score,[2],≤ 0
CC(C)(C)c1nc2c3cc[nH]c(=O)c3c3cc(F)ccc3c2[nH]1 [Merck -5 (2 mM)],scaled lipid accumulation score,[6],≤ -0.005
CC(C)(C)c1nc2c3cc[nH]c(=O)c3c3cc(F)ccc3c2[nH]1 [Merck -5 (0.4 mM)],scaled lipid accumulation score,[5],≤ -0.005
CC(C)(C)c1nc2c3cc[nH]c(=O)c3c3cc(F)ccc3c2[nH]1 [Merck -5 (10 mM)],scaled lipid accumulation score,[1],0.114
COc1ccc2c(c1)c(CC(=O)NCCc1ccccc1)c(C)n2C(=O)c1ccc(Cl)cc1 [N-(2-phenylethyl)-Indomethacin amide],scaled lipid accumulation score,[3],0.049
O=c1ncn2nc(Sc3ccc(F)cc3F)ccc2c1-c1c(Cl)cccc1Cl,scaled lipid accumulation score,[4],0.019
same,scaled lipid accumulation score,[5],0.039
same,scaled lipid accumulation score,[6],0.129
same,scaled lipid accumulation score,[2],0.019
same,scaled lipid accumulation score,[1],≤ 0 and 0.119
C[C@@H](O)[C@H]1C(=O)N2C(C(=O)OCOC(=O)C(C)(C)C)=C(SC3CN(C4=NCCS4)C3)[C@H](C)[C@H]12 [Tebipenem Pivoxil],scaled lipid accumulation score,[2],≤ 0
same,scaled lipid accumulation score,[1],≤ 0
"O=P(O)(O)O[C@H]1[C@@H](O)[C@H](O)[C@@H](OP(=O)(O)O)[C@H](OP(=O)(O)O)[C@H]1O [D-myo-Inositol-2,4,5-triphosphate (sodium salt)]",scaled lipid accumulation score,[3],≤ 0
O=C1C(Cl)=C(N2C(=O)CCC2=O)C(=O)c2ccccc21 [MEK Inhibitor II],scaled lipid accumulation score,[2],0.073
CCCCCCCCCCCCCC(=O)OCC [Myristic Acid ethyl ester],scaled lipid accumulation score,[3],0.028
COc1cc2ncnc(Nc3ccc(O)c(Br)c3)c2cc1OC [JAK3 Inhibitor II],scaled lipid accumulation score,[2],≤ 0
COc1cc2/c(=N/c3ccc(Br)cc3F)nc[nH]c2cc1OCC1CCN(C)CC1 [Vandetanib (ZD6474)],scaled lipid accumulation score,[1],0.754
COc1cc2ncnc(Nc3ccc(O)c(Br)c3)c2cc1OC,scaled lipid accumulation score,[2],≤ 0
same,scaled lipid accumulation score,[1],≤ 0
COc1cc2/c(=N/c3ccc(Br)cc3F)nc[nH]c2cc1OCC1CCN(C)CC1 [Vandetanib],scaled lipid accumulation score,[4],0.09
same,scaled lipid accumulation score,[5],0.381
COc1cc2c(Nc3ccc(Br)cc3F)ncnc2cc1OCC1CCN(C)CC1 [Vandetanib],scaled lipid accumulation score,[6],1.27 (active)
same,scaled lipid accumulation score,[1],1.66 (active)
"COc1cc2c(Nc3ccc(Br)cc3F)ncnc2cc1OCC1CCN(C)CC1 [Vandetanib  (ZD6474, Zactima) (0.4 mM)]",scaled lipid accumulation score,[5],1.1 (active)
COc1cc2ncnc(Nc3ccc(Cl)cc3F)c2cc1OC,scaled lipid accumulation score,[2],≤ 0
same,scaled lipid accumulation score,[1],≤ 0 and ≤ -0.001
"COc1cc2c(Nc3ccc(Br)cc3F)ncnc2cc1OCC1CCN(C)CC1 [Vandetanib  (ZD6474, Zactima) (2 mM)]",scaled lipid accumulation score,[6],0.855 (active)
"COc1cc2/c(=N/c3ccc(Br)cc3F)nc[nH]c2cc1OCC1CCN(C)CC1 [Vandetanib  (ZD6474, Zactima) (10 mM)]",scaled lipid accumulation score,[1],0.445
COc1cc2c(Nc3ccc(Br)cc3F)ncnc2cc1OCC1CCN(C)CC1 [Vandetanib (ZD6474)],scaled lipid accumulation score,[2],1.18 (active)
C=CC(=O)N1CCC(Oc2cc3c(Nc4ccc(Cl)c(Cl)c4F)ncnc3cc2OC)CC1 [Poziotinib],scaled lipid accumulation score,[4],0.111
same,scaled lipid accumulation score,[5],0.281
same,scaled lipid accumulation score,[6],0.059
same,scaled lipid accumulation score,[1],0.72
